FAS-TE inh: FAS thioesterase domain inhibitors, primary screen, biochemical, fluorescence intensity, uHTS; recombinant FAS-TE, OMFH fluorogenic substrate, fluorescence endpoint; AID 602261, 2012; 360,000 tested, 0.67% active; Fatty acid synthase (Homo sapiens), P49327; inhibition, % at 15 µM;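 active = compounds whose normalised, plate-corrected inhibition of enzyme fluorescence in the single-dose primary screen is 50% or more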;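 also: 0% = DMSO with enzyme and 100% = substrate without enzyme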
NadD inh: inhibitors of S. aureus NadD, primary screen, biochemical, colorimetric, uHTS; Nicotinate-nucleotide adenylyltransferase NadD (Staphylococcus aureus N315); purified NadD enzyme, colorimetric absorbance read-out; inhibition, % at 20 µM; 360,000 tested, 0.78% active; in the data active = inhibition above about 26%
NRP1-CendR mod: modulators of CendR peptide binding to NRP-1, primary screen, biochemical, fluorescence polarization, uHTS; Neuropilin-1 (Homo sapiens), O14786; FAM-RPARPAR peptide binding to NRP-1; inhibition, % at 25 µM; 360,000 tested, 0.85% active;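 active = inhibition or corrected inhibition above about 18%, plus a signal ratio from 0.5 to 1.5, limit read from the data, passing the limit was not always enough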
CRFR2-BP antag: antagonists of CRF-BP/CRF-R2 complex, primary screen, cell-based, HEK293, calcium dye fluorescence, uHTS. CRF-induced calcium fluorescence. inhibition, % at 11.8 µM. 350,000 tested, 0.59% active. AID 588475, 2011;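 active = inhibition of the ligand-induced calcium signal above about 50% at the single tested concentration, limit read from the data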
Myeloid diff 2: induction of myeloid progenitor differentiation, primary screen, cell-based, flow cytometry, MLPCN library; ER-HoxA9 myeloid progenitors, lysozyme-GFP differentiation; calls only at 10 µM; AID 624256, 2012; 360,000 tested, 1% active;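 active = normalized GFP-positive differentiation at or above the plate's own cutoff, the solvent-only control mean plus 3 SD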;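 also: cells exposed to compound for four days before flow analysis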
NadD conf: inhibitors of S. aureus NadD, confirmation, biochemical, colorimetric, single concentration; shares compounds with NadD inh; purified S. aureus NadD, colorimetric enzyme assay; inhibition, % at 20 µM; 2,000 tested, 13% active; in the data active = inhibition mostly above about 42%, no sharp cut-off; inactive = mostly below about 42%
* marks the source's active call; other numbers are inactive results; i = inactive; ? = inconclusive; / = no result given; + = active, no number. The list is not random: actives were taken first. Their share in the collection is about 3.6%.

SMILES	FAS-TE inh	NadD inh	NRP1-CendR mod	CRFR2-BP antag	Myeloid diff 2	NadD conf
CCCc1ccc(-c2cc(C(=O)N/N=C/c3ccc([N+](=O)[O-])o3)c3ccccc3n2)cc1	7	34*	-6	7	i	22
C=CCOC1=CS(=O)(=O)N(Cc2ccc(Br)cc2)c2ccc(Br)cc21	26	-1	8	-6	i	/
O=S(=O)(c1ccc(Cl)cc1)N1CCN(c2nc(-c3cccs3)nc3ccccc23)CC1	25	30*	-2	-31	i	28
N#CNC(=Nc1ccc(Cl)cc1)Oc1ccccc1	2	-8	1	22	i	/
C[C@H](CO)N1C[C@H](C)[C@H](CN(C)C(=O)Nc2cccc(F)c2)Oc2cc(C#CC3(O)CCCC3)ccc2S1(=O)=O	0	3	-12	-9	i	/
CC(=O)Nc1nc2c(ccc3ccccc32)s1	-6	9	-9	11	i	/
CC(C)c1ccc(NC(=S)NCc2ccc3c(c2)OCO3)cc1	24	-5	9	-9	i	/
O=C1NC[C@H](Cc2ccccc2)N(C[C@H]2CCCN2C[C@H](Cc2ccccc2)N2C[C@H](Cc3ccc(O)cc3)N(CC3CCCCCC3)C(=O)C2=O)C1=O	44	31*	-13	9	i	48*
CN(C)c1ccc(/C=N/Nc2nc3ccccc3o2)cc1	-7	1	6	9	i	/
Cc1sc(NC(=O)c2cc(-c3ccc(Cl)cc3)nc3ccccc23)c(C(N)=O)c1C	6	33*	1	1	i	6
O=C(/C=C/NNC(=O)c1cccc(Br)c1)c1cccc(Br)c1	16	30*	-23	1	i	24
Cc1cc(C)nc(SCc2ccc(C(=O)N/N=C/c3cccc(O)c3O)cc2)n1	8	24	-7	-49	?	/
Cc1cccc(CN2CCc3c([nH]c4ccccc34)C2C(C)(C)C)n1 (stereo not given)	-2	-4	-18	-7	i	/
COc1ccc(Cc2c(-c3ccco3)nc3ccc(Cl)cn23)c(C)c1	-4	42*	-26	/	i	8
O=C(c1ccco1)N1N=C(c2ccco2)CC1c1ccc(Cl)cc1Cl (stereo not given)	18	31*	-13	14	i	0
O=C(CCC(=O)OCC(=O)c1ccc(-c2ccccc2)cc1)Nc1cccc(Cl)c1	-2	9	-2	-10	i	/
CC(NS(=O)(=O)c1ccc(Br)cc1F)[C@H](O)c1ccccc1 (stereo not given in full)	-3	1	-1	-6	i	/
O=C(C1=NN(c2ccccc2)C2C(=O)N(c3ccc(Cl)cc3)C(=O)C12)c1ccccc1 (stereo not given)	5	12	-30	-57	i	/
O=C(O)C1SCCN1S(=O)(=O)c1ccc(N=NN2CCOCC2)cc1 (stereo not given)	-10	-7	4	-12	i	/
O=C(CNc1ccc2ccccc2c1)N/N=C/c1cc2ccccc2nc1Cl	18	40*	20	-16	i	21
CC/C(C)=N/Nc1nc(-c2cc3cccc(OC)c3oc2=O)cs1	6	51*	-4	11	i	30

Source: PubChem BioAssay (several laboratories)
